# In the library only some 4.6% were active in any assay of this set; here they are far more common.
# PNC inhibitor: blocks assembly of the perinucleolar compartment. PC3M PTB-GFP, PNC prevalence imaging, 16 h; active compounds read low. activity change (PNC), negative = inhibition, % at 10 µM. 3.1% of 140,000 active. AID 2417;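 active means readout at or below -70, meaning at least 70% loss of cells showing the perinucleolar compartment, a nuclear body marking cancer cells; inconclusive means readout between -30 and a set limit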;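 further: plate controls were DMSO wells for no effect and camptothecin positive control wells for full effect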
#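 Read-out is percentage of cells bearing a perinucleolar compartment, from automated 20x imaging of fixed, Hoechst-stained PC3M PTB-GFP cells. Cells were seeded 4 h, then exposed 16 h to compound (23 nl of library stock) in duplicate plates.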
# Tau fibril ThT: inhibitors of human tau fibril formation, thioflavin T binding | P10636 | recombinant tau K18 P301L, heparin-induced fibrillization, ThT fluorescence | Potency, µM (series often up to 57.4 µM), for the others: top-dose activity, negative = inhibition, usual class: inhibitors | 2.1% of 270,000 active; further: potency means the concentration at half of the fitted maximal effect; nearly all actives have a fitted effect of over 55% in size
# Target sequence (P10636 561-689 P618L limits assumed): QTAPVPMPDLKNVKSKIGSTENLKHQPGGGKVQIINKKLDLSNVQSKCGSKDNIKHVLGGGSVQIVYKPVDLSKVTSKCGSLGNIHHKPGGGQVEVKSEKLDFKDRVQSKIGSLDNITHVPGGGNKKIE
#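 Tau K18 P301L fragment (15 uM unlabeled plus 0.24 uM Alexa 594-labeled) in 100 mM sodium acetate pH 7 with compound, fibrillization induced by 20 uM heparin for 6 hr at 37 C. Thioflavin T (30 uM) added, fluorescence read after 1 hr (ex 450, em 510 nm).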
# Tau fibril FP: blocks human tau fibril formation measured by polarization; AID 1468; Potency, µM (highest dose often 57.7 µM), for the others: top-dose activity, negative = inhibition, usual class: inhibitors; K18 P301L tau heparin fibrillization, Alexa594 FP, 6 h; 0.39% of 280,000 active; P10636; further: potency means the concentration at half of the fitted maximal effect; nearly all actives have a fitted effect of over 55% in size
#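 Human tau K18 […] P301L fragment, 15 uM unlabeled plus 0.24 uM Alexa 594-labeled tau (final), with compound and 20 uM heparin in 100 mM sodium acetate pH 7; 6 hr at 37 C, then Alexa 594 FP read.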
# TRb SRC2 PPI: disrupts binding of human TR beta to SRC2 | AID 1469 | 0.065% of 280,000 active | P10828 | TRbeta-SRC2 peptide binding, fluorescence polarization; receptor liganded with 1 µM T3 | Potency, µM (series often up to 106 µM), for inactives: top-dose activity change, negative = inhibition, most hits filed as inhibitors;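 further: potency means the concentration at half of the fitted maximal effect; plate controls were bound peptide for no effect and peptide without receptor for full effect; nearly all actives have a fitted effect of over 50% in size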
# Target sequence (P10828 whole entry, looked up): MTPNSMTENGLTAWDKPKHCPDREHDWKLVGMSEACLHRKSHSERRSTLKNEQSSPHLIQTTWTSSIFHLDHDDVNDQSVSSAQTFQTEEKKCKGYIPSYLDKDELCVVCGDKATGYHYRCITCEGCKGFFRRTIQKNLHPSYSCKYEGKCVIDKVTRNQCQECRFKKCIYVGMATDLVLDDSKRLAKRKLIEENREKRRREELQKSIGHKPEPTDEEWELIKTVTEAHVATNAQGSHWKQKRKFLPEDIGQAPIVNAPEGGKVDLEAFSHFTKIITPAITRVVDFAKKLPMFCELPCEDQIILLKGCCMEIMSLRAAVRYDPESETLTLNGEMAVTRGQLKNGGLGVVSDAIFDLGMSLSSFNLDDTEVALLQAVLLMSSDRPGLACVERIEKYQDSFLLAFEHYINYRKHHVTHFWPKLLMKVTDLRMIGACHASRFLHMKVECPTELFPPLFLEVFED
#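 A fluorescence polarization screen tested compounds at multiple concentrations against complex formation between 0.6 uM TRb ligand-binding domain and 20 nM Texas Red SRC2 peptide, with 1 uM T3 present; readout after 5 hr.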
# TexasRed fluor: alters Texas Red total fluorescence, flagging assay interference. TRb/SRC2 Texas Red total fluorescence interference. Potency, µM (top dose mostly 106 µM), inactives show at the highest dose fluorescence change, negative = quenching. 0.29% of 280,000 active. AID 1479; active means well fitted curve in either direction with a large enough effect; inconclusive means small, poorly fitted or top-dose-only effect; further: potency means the concentration at half of the fitted maximal effect
#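 Human TRβ ligand-binding domain (0.6 uM) and Texas Red SRC2 peptide (20 nM) in Tris buffer with 1 uM T3 and 5% DMSO were incubated with pinned compound for 5 hr at ambient temperature. Total fluorescence was computed as S + 2P (555/632 nm).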
# Tau fluor counter: counter-screen for tau fibril formation inhibitors. tau K18 P301L (four-repeat tau fragment) Alexa594 fluorescence, heparin fibrillization. Potency, µM (titrated, usually from 57.7 µM), for the others: at the highest dose activity change, negative = decrease. 0.93% of 280,000 active. AID 1463; further: potency means the concentration at half of the fitted maximal effect; nearly all actives have a fitted effect of over 55% in size
#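 Human K18 P301L tau (15 uM unlabeled plus 0.24 uM Alexa 594-labeled, final) in 100 mM sodium acetate pH 7 was mixed with compound and 20 uM heparin and incubated 6 hr at 37 C.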
# Starred values were filed as active, the others as inactive; ? = inconclusive; / = no result shown; ! = not confirmed by another sample; [ ] = dose if it differs, or a comment. Unless noted, the call rests on the fitted dose curve; in most records, active means well fitted curve in the direction sought with a large enough effect; inconclusive means small, poorly fitted or top-dose-only effect, or another doubt; inactive means no such curve, though single readings can be large; an effect the other way counts as inactive or inconclusive. Unless noted, on the % scale 0 is the no-effect control and ±100 the full control effect.
SMILES,PNC inhibitor,Tau fibril ThT,Tau fibril FP,TRb SRC2 PPI,TexasRed fluor,Tau fluor counter
COc1ccc(-c2nn(-c3ccccc3)cc2C(=O)Nc2nccs2)cc1,-22.0,1.5%,28.2µM*,-3.3%,-3.0%,?
CCCCNC(=O)NS(=O)(=O)c1ccc(C(=O)OC(C)C)o1,?,0.8%,-3.4%,0.0%,-3.9%,-2.7%
Nc1nc2ccc(S(=O)(=O)N3CCCCC3)cc2s1,-12.6,31.6µM*,?,6.3%,-0.9%,-23.2%
COc1cccc(C2CC(=O)Nc3cc4c(cc32)OCO4)c1OC(C)C (stereo not drawn),/,-9.3%,7.3%,-9.6%,-0.3%,-22.4%
CC[n+]1c(/C=C/N(C)c2ccccc2)oc2ccc(F)cc21,45.3,14.1µM*,25.1µM*,-3.4%,7.4%,?
O=C(NCCc1c[nH]c2ccccc12)C(F)(F)F,6.5,-1.4%,8.1%,-21.1%,0.2%,-1.8%
CCCNC(=O)CNC(=S)N(Cc1ccccc1F)C1CCCCC1,/,-3.5%,3.1%,2.1%,-7.1%,0.5%
CCN(CC)c1cc(C)c2cc(NC(=O)/C=C/c3ccccc3Cl)ccc2n1,/,3.55µM*,9.1%,10.7%,-2.3%,7.94µM*[quencher]
O=[N+]([O-])c1cc(Br)cc(/C=N/n2cnnc2)c1O,/,8.91µM*,8.0%,-3.0%,0.1%,-1.8%
CC(C)(C)OC(=O)[C@H](Cc1ccccc1)NC(=O)c1nc[nH]c1C(=O)NCc1ccccc1,/,3.7%,?,4.7%,-1.1%,?
COc1cc(NC(=O)SC2=NCCS2)cc(OC)c1,/,-16.1%,-7.4%,3.0%,-1.5%,-27.3%
O=C(Nc1ccc(Cl)cc1)C1CCC(=O)N1Cc1ccccc1Cl (stereo not drawn),-90.4*,-11.6%,-5.5%,9.5%,-4.6%,-14.2%
Cc1ccc(-n2c(C)cc(C(=S)N3CCOCC3)c2C)cc1C,39.1,?,-4.7%,-5.7%,1.6%,-2.3%
CC/C(=C\C1CCCCC1)C(NP(=O)(c1ccccc1)c1ccccc1)c1ccccc1 (stereo not drawn),-89.9*,?,10.0%,5.1%,-1.4%,-9.0%
COc1ccc(S(=O)(=O)N2CCOCC2)cc1NC(=O)COC(=O)c1ccc(C)s1,/,-0.2%,2.5%,-2.2%,0.4%,-11.8%
CC(=O)Nc1ccc(C(=O)Nc2ccc(S(=O)(=O)N3CCCC3)cc2)cc1,?,14.0%,-5.8%,6.1%,-4.2%,-12.7%
O=C(Cn1c(C(F)(F)F)nc2ccccc21)c1ccc(Cl)cc1,?,-7.2%,-11.8%,-9.7%,-2.1%,-20.2%
COc1cccc2c1C(=O)c1c(O)c3c(c(O)c1C2=O)C[C@@](O)(C(=O)CO)C[C@@H]3O[C@H]1C[C@H](N)[C@H](O)[C@H](C)O1,-114.6*,3.16µM*,25.1µM*,22.4µM*!,100µM*[fluorescent],-6.0%
Cc1ccc(C(=O)c2cc([N+](=O)[O-])ccc2N2CCCCC2)cc1,-110.2*,-14.3%,-2.9%,3.5%,-3.3%,-18.8%
O=C1Nc2ccc([N+](=O)[O-])cc2OC1CCN1CCOCC1 (stereo not drawn),/,-16.1%,-2.2%,4.5%,-5.8%,-5.4%
Cc1ccc(C)c(NC(=O)CN(C)C(=O)Cc2ccccc2)c1,34.8,3.3%,4.9%,5.6%,-12.1%,2.2%
Cc1ccc(C(=O)c2sc(Nc3ccc(F)cc3)nc2N)c(C)c1,/,-14.2%,13.6%,-0.2%,-1.4%,15.8µM*[quencher]
Cc1ccc2c(c1)c(N1CCCC1=O)c(C(=O)Nc1ccc(F)cc1F)n2C,/,6.6%,2.5%,-0.3%,-1.6%,-1.1%
O=S(=O)(Nc1ccc2c(c1)oc1ccccc12)N1CCCC1,28.0,-5.1%,?,7.1%,-0.9%,?
Cc1ccc(Nc2nc(-c3cccs3)cs2)nc1,/,15.8µM*,-8.8%,-1.3%,-6.4%,22.4µM*[quencher]
SMILES,PNC inhibitor,Tau fibril ThT,Tau fibril FP,TRb SRC2 PPI,TexasRed fluor,Tau fluor counter
COc1ccccc1NC(=O)c1c(C)oc2c1CCCC2,-114.1*,?,-1.4%,-20.6%,-3.0%,1.7%
S=C1CCSc2ccc(Cl)cc2N1,?,-12.5%,5.5%,7.4%,-1.0%,-11.1%
O=C1c2cccc3c([N+](=O)[O-])ccc(c23)C(=O)N1c1ccccn1,-104.8*,-0.6%,-1.6%,6.8%,-4.4%,-4.1%
CCOC(=O)C1=C(N)n2c(s/c(=C/c3ccco3)c2=O)=C(C(=O)OC)C1c1ccco1 (stereo not drawn),?,14.1µM*,-18.3%,14.6%,-28.8%,-25.9%
CCOC(=O)c1sc(-c2ccc(C)cc2)c(C#N)c1C,-21.4,-5.7%,-12.1%,-1.2%,-0.3%,1.3%
COc1cc(-c2nnc(COC(=O)CSc3cc(C)c4ccccc4n3)o2)cc(OC)c1OC,-21.6,?,7.8%,-8.7%,-2.3%,-8.3%
c1nc(N2CCCCC2)c2[nH]cnc2n1,-119.3*,0.7%,4.3%,6.8%,-1.5%,-0.5%
O=C1C(c2cc(=O)c3ccccc3[nH]2)=C(O)c2ccccc21,26.4,4.47µM*,9.8%,15.0%,-26.1%,-10.4%
O=C(c1cccs1)N1CCC(N2CCN(c3ccccc3)CC2)CC1,-3.0,?,2.7%,?,-0.3%,-5.6%
Cc1ccc(C)c(NC(=S)NCc2ccc3[nH]c4c(c3c2)CCCC4)c1,-15.9,?,?,-3.1%,-2.2%,12.6µM*[quencher]
CN(CCOc1ccc(-c2ccn(S(=O)(=O)c3cccc4ccccc34)n2)cc1)c1ccccn1,-89.2*,-9.9%,-5.1%,-2.4%,-2.7%,-19.6%
COc1cccc(Oc2ccc(N)cn2)c1,21.1,4.7%,6.2%,-4.7%,-3.9%,12.1%
Nc1c(C(=O)N/N=C/c2ccc(Cl)cc2)cnn1-c1ccccc1,/,0.5%,-1.9%,-0.1%,-2.3%,-2.1%
COc1cc(/C=C2\SC(=O)N(c3ccccc3Cl)C2=O)cc([N+](=O)[O-])c1O,/,3.98µM*,-11.3%,5.6%,-10.1%,15.8µM*[quencher]
COC(=O)c1ccc(S(=O)(=O)N2CCC(O)CC2)n1C,/,-12.0%,4.6%,4.9%,2.6%,-3.0%
COc1ccc(N2CCN(C(CNC(=O)C(C)(C)C)c3cccnc3)CC2)cc1 (stereo not drawn),/,-2.3%,-4.4%,-0.3%,-0.4%,-2.5%
O=c1c2ccccc2nc2c3ccccc3c(NCc3cccnc3)nn12,/,-13.3%,-6.6%,-13.1%,-7.8%,-15.2%
O=C(c1ccc(CS(=O)(=O)c2c(Cl)cccc2Cl)o1)N1CCN(c2ccccc2)CC1,/,-7.3%,6.0%,-24.1%,6.31µM*[quencher],-23.3%
Nc1nc(CSCc2ccccc2)nc(N2CCOCC2)n1,-106.5*,1.9%,-8.7%,-4.7%,-5.1%,-11.5%
N#Cc1ccc(CSc2nnc(-c3cccs3)n2-c2ccccc2)cc1,?,-11.9%,4.1%,12.8%,-1.0%,-7.3%
CCOC(=O)N1CCN(S(=O)(=O)c2ccc(C(=O)Nc3nnc(CC)o3)cc2)CC1,-82.5*,11.0%,2.3%,6.1%[53 µM],0.2%[53 µM],9.5%

# High-throughput results: PubChem BioAssay, National Center for Advancing Translational Sciences (NCATS)
